# In paper PMC5540273 (PLoS ONE, 2017):
# How the values were obtained:
# Details in all cases: concentration: 1 μM, replicates: in singlicate; n = 1
# BIKE = test system: T1, BIKE
# T1 construct: gene BMP2K
# BLK = test system: BLK
# BMPR1A = test system: BMPR1A
# BMPR1B = test system: BMPR1B
# BMPR2 = test system: BMPR2
# BMX = test system: BMX
# BRAF = test system: BRAF
# BRK = test system: T2, BRK
# T2 construct: gene PTK6
# BRSK1 = test system: BRSK1
# BRSK2 = test system: BRSK2
# BTK = test system: BTK
# BUB1 = test system: BUB1
# CAMK1B = test system: CAMK1B
# CAMK1D = test system: CAMK1D
# CAMK1G = test system: CAMK1G
# CAMK1 = test system: CAMK1
# CAMK2A = test system: CAMK2A
# CAMK2B = test system: CAMK2B
# CAMK2D = test system: CAMK2D
# CAMK2G = test system: CAMK2G
# 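Also: KINOMEscan kinase panel screen.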
SMILES,%Inh (BIKE),%Inh (BLK),%Inh (BMPR1A),%Inh (BMPR1B),%Inh (BMPR2),%Inh (BMX),%Inh (BRAF),%Inh (BRK),%Inh (BRSK1),%Inh (BRSK2),%Inh (BTK),%Inh (BUB1),%Inh (CAMK1B),%Inh (CAMK1D),%Inh (CAMK1G),%Inh (CAMK1),%Inh (CAMK2A),%Inh (CAMK2B),%Inh (CAMK2D),%Inh (CAMK2G)
Cc1ccc(NC(=O)c2ccc(Cl)cc2)cc1-c1ccc(C(=O)Nc2ccncc2)cc1 [GSK1398467],13%,1%,0%,0%,0%,8%,0%,0%,0%,18%,0%,47%,4%,0%,9%,4%,100%,86%,10%,12%
Cc1ccc(NC(=O)Nc2ccc(Cl)cc2)cc1-c1ccc(C(=O)Nc2ccncc2)cc1 [GSK1398472],18%,21%,0%,0%,0%,15%,43%,30%,0%,0%,0%,43%,34%,13%,0%,10%,0%,0%,0%,13%
CSc1ccc(-c2nc3n(c2-c2ccncc2)CCC3)cc1 [SKF-105561],16%,4%,0%,6%,1%,0%,7%,1%,0%,0%,0%,90%,0%,15%,0%,0%,0%,0%,0%,0%
O=C1NC(=O)C(c2ccc(Cl)cc2)=C1Nc1ccc(O)cc1 [SB-340867],4%,0%,0%,0%,0%,21%,0%,0%,0%,0%,0%,0%,0%,99.8%,0%,100%,0%,0%,0%,6%
Cc1cccc2c(-c3ccncn3)c(-c3ccc(F)cc3)nn12 [GW515532],10%,33%,0%,0%,0%,0%,22%,0%,6%,10%,0%,65%,9%,0%,0%,5%,0%,0%,0%,0%
COc1ccc(Nc2nccc(N3CCC(NC(=O)C(C)c4ccc(Cl)cc4)CC3)n2)cc1 (stereo not drawn) [GSK1379812],36%,5%,0%,0%,7%,28%,0%,0%,0%,13%,0%,6%,32%,23%,13%,25%,0%,0%,14%,36%
Fc1ccc(-c2nn3cccc(F)c3c2-c2ccncc2)cc1 [GW475620],34%,20%,24%,0%,0%,8%,29%,11%,0%,0%,0%,53%,39%,10%,40%,6%,0%,0%,6%,14%
CN1c2ccc(-c3ccc(C(N)=O)cc3)cc2-c2[nH]ncc2S1(=O)=O,9%,6%,0%,0%,0%,0%,0%,0%,0%,6%,0%,0%,32%,10%,0%,27%,11%,7%,18%,2%
CC(C)c1cc(-c2ccc3c(N)n[nH]c3c2)nc(N)n1 [GSK2250882],72%,5%,0%,0%,4%,18%,0%,14%,40%,22%,0%,60%,0%,23%,6%,21%,0%,0%,8%,23%
CNCc1ccc2nc(NC(=O)c3ccc(C(C)(C)C)cc3)cn2c1,15%,0%,17%,14%,19%,0%,18%,2%,9%,0%,32%,26%,33%,1%,0%,1%,4%,2%,1%,12%
CC(=O)c1cccc(NC(=O)NC2CCN(c3ccnc(Nc4ccc(F)cc4)n3)C2)c1 (stereo not drawn) [GSK1379710],25%,0%,0%,0%,10%,16%,0%,4%,6%,0%,0%,33%,39%,16%,7%,20%,0%,0%,4%,32%
COC(=O)c1cccc(NC(=O)NC2CCN(c3ccnc(Nc4ccc(OC)cc4)n3)C2)c1 (stereo not drawn) [GSK1379746],6%,0%,9%,0%,26%,3%,7%,28%,0%,0%,2%,75%,4%,3%,0%,0%,100%,100%,0%,0%
Cc1ccccc1-c1cc(-c2c[nH]nc2-c2ccccn2)ccn1 [GW680061],2%,32%,0%,0%,7%,1%,6%,18%,0%,0%,3%,35%,0%,16%,0%,9%,0%,0%,0%,11%
CCc1ccc(-c2ccc3c(c2)-c2n[nH]cc2S(=O)(=O)N3C)cc1,12%,9%,0%,0%,0%,0%,0%,0%,0%,4%,0%,0%,0%,0%,0%,0%,0%,0%,21%,5%
COC(=O)C(NC(=O)NC1CCN(c2ccnc(Nc3ccc(F)cc3)n2)C1)c1ccccc1 (stereo not drawn) [GSK1379712],8%,0%,0%,0%,17%,3%,9%,2%,12%,0%,18%,37%,35%,5%,0%,9%,0%,0%,11%,19%
